Hits are enriched below; roughly 2.4% of the tested compounds scored in any of these assays.
CHO-K1 Ca PAM = M1 PAM counterscreen hit in parental CHO-K1 cells | ATP EC20, Fluo-8 calcium fluorescence; 0% at ATP EC20, 100% at ATP max | activation, % at 3 µM | 360,000 compounds, 0.02% hits;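 active = activation above the run cutoff, the mean activation of all test compounds plus 3 SD, cut at about 40% in these data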;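 note: peak over basal fluorescence ratio in a 140 s read after ATP addition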
CHRM1 PAM = positive allosteric modulators of human M1 muscarinic receptor; P11229; CHO-K1 hM1, Fluo-8 calcium fluorescence, ACh EC20; 0% = ACh EC20, 100% = maximal ACh; activation, % at 3 µM; 360,000 compounds, 0.088% hits; in the data active = activation above about 19%, passing the limit was not always enough
Target sequence (P11229 whole entry, looked up): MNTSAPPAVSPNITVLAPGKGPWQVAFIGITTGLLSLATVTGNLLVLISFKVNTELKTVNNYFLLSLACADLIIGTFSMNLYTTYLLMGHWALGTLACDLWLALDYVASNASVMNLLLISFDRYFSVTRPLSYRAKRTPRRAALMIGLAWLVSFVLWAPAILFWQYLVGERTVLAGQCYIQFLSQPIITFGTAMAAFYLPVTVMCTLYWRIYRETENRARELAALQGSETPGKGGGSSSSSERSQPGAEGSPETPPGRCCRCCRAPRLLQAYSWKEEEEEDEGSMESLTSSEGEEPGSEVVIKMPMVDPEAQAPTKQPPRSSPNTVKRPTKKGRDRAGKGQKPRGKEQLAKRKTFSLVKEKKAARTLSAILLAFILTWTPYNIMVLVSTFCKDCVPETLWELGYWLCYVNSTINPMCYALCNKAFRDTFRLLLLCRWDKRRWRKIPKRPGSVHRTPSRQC
CHRM1 antagonist = blocks human M1 muscarinic receptor | CHO-K1 hM1, Fluo-8 calcium fluorescence, ACh EC80 antagonist | 360,000 compounds, 1.3% hits | inhibition, % at 3 µM | P11229;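 active = percent inhibition above its own plate's cutoff, namely the mean of that plate's compound wells plus 3 SD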;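 note: peak over basal fluorescence ratio during 140 s after agonist addition; 0% = ACh EC80 plus DMSO and 100% = DMSO alone without agonist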
CHO-K1 Ca antag = nonselective inhibitor or artifact in parental CHO-K1 cells; inhibition, % at 3 µM; 360,000 compounds, 0.6% hits; AID 602250; ATP-induced calcium, Fluo-8 fluorescence;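 active = inhibition above a per-plate cutoff, the plate's mean sample inhibition plus 3 SD, cut at about 24% in these data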;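 note: 0% = DMSO plus EC80 ATP and 100% = DMSO alone without ATP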
CHRM1 agonist = agonists of human M1 muscarinic receptor. 360,000 compounds, 0.33% hits. CHO-K1 hM1, Fluo-8 calcium fluorescence, agonist mode; 0% DMSO, 100% acetylcholine EC100. AID 588814. activation, % at 3 µM. P11229;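 active = activation above the run's mean compound activation plus 3 SD, cut at about 16% in these data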;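 note: peak over basal fluorescence ratio within a 140 s kinetic read after compound addition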
CHO-K1 Ca ag = nonselective activator or artifact in parental CHO-K1 cells | Fluo-8 calcium fluorescence; scaled to maximal ATP response, vehicle zero | activation, % at 3 µM | 360,000 compounds, 0.48% hits; in the data active = activation above about 15%;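 note: untransfected CHO-K1 host cells lacking M1 receptor as counterscreen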
Active calls of the source: *.

SMILES	CHO-K1 Ca PAM	CHRM1 PAM	CHRM1 antagonist	CHO-K1 Ca antag	CHRM1 agonist	CHO-K1 Ca ag
CCN(CC)c1ccc(N)cc1	-12	-11	16	8	-4	4
CC(C)(O)C#Cc1ccc(CN2CCN(C3CCCC3)C(CCO)C2)cc1 (stereo not drawn)	12	-22	53*	-19	-7	3
COC(=O)c1cc2c(ccn2-c2ccc(F)cc2)n1Cc1ccc(OC(C)=O)cc1	29	7	-7	-7	-1	21*
CCC1CCCCN1S(=O)(=O)c1ccc(S(=O)(=O)N(Cc2ccccn2)CC2CCCO2)cc1 (stereo not drawn)	13	-17	9	-8	-12	3
Cc1ccc(OCC(=O)Nc2cc(S(=O)(=O)N3CCCCC3)ccc2N2CCN(C)CC2)c(C)c1	-1	-9	7	-8	-8	0
NC(=O)N1CCN(CCCN2c3ccccc3Sc3cc(Cl)ccc32)CC1	5	-2	-1	-1	-8	1
CCOC(=O)CC1C(=O)NCCN1C(=O)c1ccc(Cl)c(Cl)c1 (stereo not drawn)	74*	2	-3	-14	-4	4
CCC(C)N1CCNCC1 (stereo not drawn)	-14	5	-9	25*	-7	0
O=C(NCC1CCCO1)C1CCC(=O)N1Cc1ccccc1Cl (stereo not drawn)	-5	1	6	25*	0	0
COc1ccccc1C(=O)NC(=S)NNC(=O)c1sc2ccccc2c1Cl	3	-8	3	-3	0	0
CCCCN1C2=NC(c3ccccc3)CN2c2ccccc21 (stereo not drawn)	11	-16	40*	-8	-4	4
Fc1ccc(C2N(c3ccccc3)C(=S)N3CCCN23)cc1 (stereo not drawn)	-19	-20	25	10	-8	0
CCOC(=O)Nc1ccc2c(c1)N(C(=O)CCN(CC)CC)c1ccccc1S2=O (stereo not drawn)	13	-27	59*	-10	-9	1
CCNC(=S)N/N=C/c1ccc(OCC(=O)Nc2ccc(OC)cc2)c(OC)c1	-9	-16	39*	20	-1	7
S=C(Nc1ccc2nsnc2c1)NC1CCCCC1	0	-10	5	-11	-3	4
Cc1cc([N+](=O)[O-])nn1CCCC(=O)Nc1c(C)n(C)n(-c2ccccc2)c1=O	14	-14	31*	-11	-4	0
O=C(NCC(c1ccco1)N1CCCCC1)c1ccc(COc2ccc(Cl)cc2)cc1 (stereo not drawn)	22	-26	80*	-4	-5	2
CN(C)C1=NC[C@H](Cc2ccccc2)N1CCCC1CCCC1	0	-9	11	-4	-9	3
O=C(Nc1ccc(F)cc1F)N1CCN(CCc2ccccc2)CC1	17	11	-6	-10	3	30*
OC1(c2cccc(C(F)(F)F)c2)CCN(c2ncnc3c2[nH]c2ccc(F)cc23)CC1	-2	-12	36*	22	-1	5
CCc1ccc(C2NC(=O)c3ccccc3O2)cc1 (stereo not drawn)	10	10	-5	-5	0	1
CCc1sc(C(=O)NCCc2ccc(S(N)(=O)=O)cc2)cc1Br	-12	-9	9	29*	-7	0
O=[N+]([O-])c1c(Nc2ccc(O)cc2)cc(Cl)c2nonc12	-3	-15	42*	45*	-12	-1
O=S(=O)(c1ccc2c(c1)C(O)c1ccccc1CC2)C(F)(F)F (stereo not drawn)	-21	-26	30*	9	-7	4
Cc1ccc(F)cc1CNC(=O)c1cc(COc2ccc3ncccc3c2)on1	-1	-26	39*	17	1	14
SMILES	CHO-K1 Ca PAM	CHRM1 PAM	CHRM1 antagonist	CHO-K1 Ca antag	CHRM1 agonist	CHO-K1 Ca ag
CCOc1ccccc1CN1CCCC(CNS(=O)(=O)c2ccc(OC)cc2)C1 (stereo not drawn)	15	-37	38*	21	-14	0
CCCC(=O)N1CCC(Cc2ccccc2)CC1	-12	13	-12	17	6	0
CCOC(=O)C1(Cc2ccccc2)CCCN(C(=O)c2cnn(CC)c2)C1 (stereo not drawn)	6	6	-7	29*	-2	6
Cc1ccsc1C(=O)OCC(=O)NC1CCCCC1	8	0	-9	-16	-5	0
Cc1ccc(C(O)(CCN2CCCCC2)c2ccccc2)cc1 (stereo not drawn)	5	-27	101*	-8	-9	0
CC(C)C[C@@H](CN)NC(=O)c1nc[nH]c1C(=O)N[C@@H](CC(C)C)C(=O)CNC[C@H](C)NC(=O)c1nc[nH]c1C(=O)N[C@@H](CC(=O)O)C(=O)O	3	5	-9	-2	-2	0
Cc1cc(O)c(C(=O)/C=C/c2cccc([N+](=O)[O-])c2)c(=O)o1	30	4	-7	-18	-4	2
COc1cccc(NC(=O)CN(C)C(=O)c2cc(-c3ccc(F)cc3)nc3ccccc23)c1	1	-6	27*	10	0	8
COc1cccc(NC(=O)Nc2cccs2)c1	6	1	-3	3	1	4
CCCn1cc(CN2CCCC(C(=O)c3cccc(OC(C)C)c3)C2)c(C)n1 (stereo not drawn)	11	-28	39*	-1	-11	4
O=C(NCCCN1CCCC1)c1ccc2c(c1)N(Cc1ccccc1F)C(=O)c1ccccc1S2=O (stereo not drawn)	-9	-20	33*	1	-6	0
Cc1ccc(-n2c(-c3ccc(Br)cc3)c[n+]3c2CCc2ccc4cccnc4c2-3)cc1	14	-20	91*	13	-6	5
CCc1ccc(NC(=O)C2C3CCC(O3)C2C(=O)O)cc1 (stereo not drawn)	8	4	-11	-4	-1	0
CC(C)(C)OC1NS(=O)(=O)OCC1NCOC(Cl)(Cl)Cl (stereo not drawn)	20	6	-4	-15	-3	1
O=C(O)c1ccccc1C(=O)c1ccc(N2CCCC2)c([N+](=O)[O-])c1	-10	2	-1	5	-7	-1
CCNC(=O)C1(C)CCCN(C(=O)c2sccc2C)C1 (stereo not drawn)	29	17	-23	-5	0	1
CC1(C)N=C(N)N=C(N)N1CCCCc1ccccc1	1	-27	52*	-4	-8	2
N#C/C(=C\c1ccc(O)cc1)C(=O)NCc1cccc(Cl)c1	3	10	-12	-10	24*	17*
CC(=O)c1cnc(Nc2ccccc2)s1	20	9	-1	-5	-4	1

Bioassay records deposited in PubChem BioAssay by The Scripps Research Institute Molecular Screening Center.
